In PubChem BioAssay (EPA / NIEHS):
“And” between values parts separate entries of the source, which are not always exact repeats. Equal values may be shown once. Results filed as inconclusive are left out. Some compounds were tested as several samples or in several runs, with calls that do not always agree. The source made the active and inactive calls. Rule for the calls, unless noted: active = hit-call score of the fitted dose curve at least 0.9, where 1 is the maximum; inconclusive = response in the unintended direction; inactive = score below 0.9.

Key:
[1] = read-out: UDP glucuronosyltransferase (UGT1A1), UGT1A1 (gene 54658); experiment: LTEA_HepaRG_UGT1A1: Life Technologies and Expression Analysis (LTEA) Assay for UDP glucuronosyltransferase (UGT1A1) using HepaRG (AID 2283538; active = hit-call score of the fitted dose curve at least 0.9, where 1 is the maximum; inactive = score below 0.9); details: mRNA level, 48 h; actives raise or lower the signal
Outline: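 HepaRG, 48 h chemical exposure (top 100 uM, half-log 8-pt, 0.5% DMSO vehicle), duplicate wells; qRT-PCR (TaqMan, Fluidigm array) for UGT1A1 mRNA, housekeeping-normalized; bidirectional curve fit vs DMSO baseline.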

[2] = read-out: UDP glucuronosyltransferase (UGT1A6), UGT1A6 (gene 54578); experiment: LTEA_HepaRG_UGT1A6: Life Technologies and Expression Analysis (LTEA) Assay for UDP glucuronosyltransferase (UGT1A6) using HepaRG (AID 2283539; active = hit-call score of the fitted dose curve at least 0.9, where 1 is the maximum; inactive = score below 0.9); details: mRNA level, 48 h; actives raise or lower the signal
Outline: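 qRT-PCR readout of UGT1A6 mRNA (normalized to ACTB/GAPDH/POLR2A) in differentiated HepaRG cells after 48 h chemical exposure; 8 concentrations, top 100 uM, half-log steps, 0.5% DMSO. Bidirectional curve fit relative to DMSO baseline.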

[3] = read-out: X-box binding protein 1 (XBP1), XBP1 (gene 7494); experiment: LTEA_HepaRG_XBP1: Life Technologies and Expression Analysis (LTEA) Assay for X-box binding protein 1 (XBP1) using HepaRG (AID 2283540; active = hit-call score of the fitted dose curve at least 0.9, where 1 is the maximum; inactive = score below 0.9); details: mRNA level, 48 h; actives raise or lower the signal
Outline: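 HepaRG, 48 h exposure, 8-pt half-log CRC top 100 uM, 0.5% DMSO vehicle, duplicates. Readout: TaqMan qRT-PCR of XBP1 mRNA, housekeeping-normalised (ACTB/GAPDH/POLR2A); bidirectional fit vs DMSO baseline.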

[4] = LTEA_HepaRG_LDH_cytotoxicity: Cytotoxicity Assessment in the Life Technologies and Expression Analysis (LTEA) Assay (AID 2283563);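 for AC50: LDH activity released into spent culture medium as a marker of cell death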
Outline: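 HepaRG (human liver line), 48 h exposure, 8-pt half-log series from 100 uM, 0.5% DMSO vehicle, duplicates. Read-out: LDH in spent medium. Positive-direction fit vs DMSO baseline.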

[5] = ATG_XTT_Cytotoxicity: Cytotoxicity Assessment in the Attagene TRANS-FACTORIAL HepG2 Assay (AID 2283584)
Outline: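 XTT readout of cell number in transfected HepG2 cells, 24 h post-dosing; DMSO serves as negative control and baseline, with activity taken as loss of viability signal.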

[6] = TOX21_p53_BLA_p2_viability: Viability Assessment in the Tox21 HCT-116 p53 Agonism Beta-lactamase Assay, Phase 2 (AID 2283591);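 note: actives lower the ATP signal meaning cytotoxicity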
Outline: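 HCT116 p53-bla cells, 4000/well, dosed after 5 h plating (217-fold dilution of DMSO stocks) and incubated 16 h at 37C. Viability taken as cellular ATP by CellTiter-Glo luminescence after 30 min RT; signal loss marks cytotoxicity.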

[7] = biological target: Cellular tumor antigen p53 (Homo sapiens) (UniProt P04637); experiment: TOX21_p53_BLA_p2_ratio: Tox21 HCT-116 p53 Agonism Beta-lactamase Assay, Ratio, Phase 2 (AID 2283592)
Sequence of Cellular tumor antigen p53 (Homo sapiens) (P04637 whole entry, looked up): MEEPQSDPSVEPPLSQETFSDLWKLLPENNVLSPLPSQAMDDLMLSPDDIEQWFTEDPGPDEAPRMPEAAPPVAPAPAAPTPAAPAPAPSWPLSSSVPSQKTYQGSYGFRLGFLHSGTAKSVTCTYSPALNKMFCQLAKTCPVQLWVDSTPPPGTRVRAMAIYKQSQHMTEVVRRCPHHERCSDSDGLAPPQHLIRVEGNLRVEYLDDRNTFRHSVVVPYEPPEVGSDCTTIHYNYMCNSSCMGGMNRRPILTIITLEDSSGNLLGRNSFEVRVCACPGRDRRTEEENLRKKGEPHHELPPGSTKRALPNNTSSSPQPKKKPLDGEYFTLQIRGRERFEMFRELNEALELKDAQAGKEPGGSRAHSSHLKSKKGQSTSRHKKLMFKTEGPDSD
Outline: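 Readout: blue/green (460/530 nm) FRET emission ratio after 2 h CCF4-AM loading at room temperature, excitation 405 nm. HCT116 p53 bla cells, 16 h compound exposure at 37C, 5% CO2; agonist direction fitted against DMSO baseline.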

[8] = biological target: Cellular tumor antigen p53 (Homo sapiens) (UniProt P04637); experiment: TOX21_p53_BLA_p3_ratio: Tox21 HCT-116 p53 Agonism Beta-lactamase Assay, Ratio, Phase 3 (AID 2283596)
Outline: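 Cells were seeded at 4000/well, rested 5 h at 37C, then dosed with DMSO compound solutions (217-fold dilution) for 16 h. CCF4-AM substrate was loaded for 2 h at room temperature, and the 460/530 nm emission ratio was fitted for gain of signal versus DMSO.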

[9] = TOX21_p53_BLA_p4_viability: Viability Assessment in the Tox21 HCT-116 p53 Agonism Beta-lactamase Assay, Phase 4 (AID 2283597);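 note: hits lower the luminescence signal meaning cytotoxicity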
Outline: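 ATP content by CellTiter-Glo luminescence, 30 min RT, read after the beta-lactamase ratio step. Cells: HCT116, 4000/well, compound added after 5 h, exposure 16 h at 37C. Signal loss = reduced viability.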

[10] = biological target: Cellular tumor antigen p53 (Homo sapiens) (UniProt P04637); experiment: TOX21_p53_BLA_p5_ratio: Tox21 HCT-116 p53 Agonism Beta-lactamase Assay, Ratio, Phase 5 (AID 2283599)
Outline: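 HCT-116 p53-bla cells (4000/well) plated 5 h, dosed with compound (217-fold DMSO dilution) for 16 h at 37 C; CCF4-AM substrate 2 h at room temperature. Activity is the 460/530 nm emission ratio (405 nm excitation), fitted in gain-of-signal direction versus DMSO.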

[11] = TOX21_p53_BLA_p5_viability: Viability Assessment in the Tox21 HCT-116 p53 Agonism Beta-lactamase Assay, Phase 5 (AID 2283600)
Outline: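 ATP luminescence (CellTiter-Glo, 30 min, RT) served as the viability read-out, with loss of signal indicating cytotoxicity. Compounds in DMSO were pinned at a 217-fold dilution onto 4000 cells/well and incubated 16 h, 37C.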

[12] = biological target: Cellular tumor antigen p53 (Homo sapiens) (UniProt P04637); experiment: TOX21_p53_BLA_p4_ratio: Tox21 HCT-116 p53 Agonism Beta-lactamase Assay, Ratio, Phase 4 (AID 2283601)
Outline: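 HCT-116 p53 beta-lactamase reporter cells (4000/well) preincubated 5 h, then compound (217-fold dilution of DMSO stock) for 16 h at 37C. CCF4-AM substrate added 2 h at room temperature; 460/530 nm emission ratio fitted upward versus DMSO.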

[13] = Tanguay_ZF_120hpf_MORT_legacy: (Legacy) Oregon State University Tanguay Lab 120 Hour Post-fertilization zebrafish Assay for Mortality (AID 2283633);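 for AC50: fitted as increase in binary mortality versus DMSO negative control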
Outline: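 Brightfield scoring of embryo death (binary) at 24 and 120 hpf; static exposure 6–120 hpf, 28C, sealed and foil-covered. Pronase-dechorionated 5D wild-type larvae, single embryo per well. DMSO 0.64% v/v; trimethyltin chloride 5uM positive control.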

[14] = Tanguay_ZF_120hpf_YSE_legacy: (Legacy) Oregon State University Tanguay Lab 120 Hour Post-fertilization zebrafish Assay for Yolk Sac Edema (AID 2283634);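 for AC50: actives raise the incidence of yolk sac edema above the DMSO baseline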
Outline: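 Binary brightfield scoring of yolk sac edema at 120 hpf; DMSO baseline, gain-of-signal fitting. Dechorionated 5D larvae, one per well, static exposure 6–120 hpf, 28C, 0.64% DMSO. Dead embryos not scored.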

[15] = Tanguay_ZF_120hpf_AXIS_legacy: (Legacy) Oregon State University Tanguay Lab 120 Hour Post-fertilization zebrafish Assay for Body Axis Malformation (AID 2283635);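 for AC50: potency for an increased fraction of larvae scored with body axis malformation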
Outline: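 Embryos: 5D wild-type, pronase-dechorionated 4 hpf; static exposure 6–120 hpf, 28C, sealed, dark, 1 embryo/well, 0.64% DMSO. 120 hpf axis malformation scored present/absent; dead embryos excluded. Analysed as gain of signal vs DMSO.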

[16] = Tanguay_ZF_120hpf_SNOU_legacy: (Legacy) Oregon State University Tanguay Lab 120 Hour Post-fertilization zebrafish Assay for Snout Malformation (AID 2283637)
Outline: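 Binary brightfield scoring of snout malformation at 120 hpf. Dechorionated 5D wild-type embryos, one per well, static exposure from 6 hpf at 28C, sealed and dark; final DMSO 0.64% (vol/vol), DMSO as baseline; 5uM trimethyltin chloride positive control.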

[17] = Tanguay_ZF_120hpf_OTIC_legacy: (Legacy) Oregon State University Tanguay Lab 120 Hour Post-fertilization zebrafish Assay for Otic Vesicle Malformation (AID 2283639)
Outline: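 Brightfield scoring at 120 hpf, binary present/absent; DMSO negative control, 5uM trimethyltin chloride positive control. Static exposure at 28C, final DMSO 0.64% (vol/vol). Dead embryos not scored for malformation.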

[18] = Tanguay_ZF_120hpf_PE_legacy: (Legacy) Oregon State University Tanguay Lab 120 Hour Post-fertilization zebrafish Assay for Pericardial Edema (AID 2283640);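 for AC50: potency for increased incidence of pericardial edema versus DMSO baseline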
Outline: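 Static waterborne exposure, 5D wild-type embryos, 28C, to 120 hpf; final DMSO 0.64% (vol/vol). Binary PE call at 120 hpf by brightfield; fitted upward vs DMSO baseline. 5uM trimethyltin chloride as positive control.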

[19] = Tanguay_ZF_120hpf_EYE_legacy: (Legacy) Oregon State University Tanguay Lab 120 Hour Post-fertilization zebrafish Assay for Eye Malformation (AID 2283636);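 note: binary presence or absence of eye malformation scored by brightfield in 120 hpf larvae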
Outline: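 5D wild-type embryos, pronase-dechorionated at 4 hpf; static exposure 6–120 hpf, 28C, dark; DMSO 0.64% final; 5uM trimethyltin chloride positive control. Binary eye-defect scoring at 120 hpf; dead embryos not scored.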

[20] = Tanguay_ZF_120hpf_JAW_legacy: (Legacy) Oregon State University Tanguay Lab 120 Hour Post-fertilization zebrafish Assay for Jaw Malformation (AID 2283638);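 for AC50: active means more embryos with jaw malformation than DMSO controls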
Outline: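 Binary jaw-malformation calls at 120 hpf by brightfield imaging; DMSO (0.64% v/v) = baseline. Embryos: 5D wild-type, pronase-dechorionated, one per well from 6 hpf, static exposure, 28C, sealed, dark.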

Measured: AC50

CN(C)C(=O)Nc1ccc(Cl)c(Cl)c1
active: [1] 23.5 µM | [3] 21.7 µM
not listed: [19] | [20]
inactive: all other assays above

COCCO
not listed: [6] | [9] | [12] | [14]
inactive: all other assays above

CCOC(=O)c1ccc(O)cc1
active: [16] 24.5 µM
not listed: [11] | [17]
inactive: all other assays above

CC(C)(c1ccc(O)cc1)c1ccc(O)cc1
active: [7] 85.6 µM | [9] 85.1 µM | [12] 75.9 µM | [13] 16.4 µM | [14] 41.7 µM and 25.2 µM and 38.1 µM | [15] 36.5 µM and 64.9 µM and 25.3 µM | [19] 40 µM and 40.1 µM | [16] 46.9 µM and 47.9 µM and 37.4 µM | [20] 41.7 µM and 36.1 µM | [17] 40.5 µM and 37.7 µM | [18] 43.3 µM and 34.9 µM
inactive: [1] | [2] | [3] | [4] | [5] | [6] | [7] | [8] | [9] | [10] | [11] | [12] | [13] | [19] | [20] | [17]

CSC(=O)c1cccc2nnsc12
not listed: [6] | [11] | [17]
inactive: all other assays above

CC(=O)S[C@@H]1CC2=CC(=O)CC[C@]2(C)[C@H]2CC[C@@]3(C)[C@@H](CC[C@@]34CCC(=O)O4)[C@H]12
active: [1] 72.2 µM | [2] 50 µM | [3] 50 µM | [4] 79.1 µM | [7] 15.8 µM
inactive: [5] | [7] | [8] | [9] | [10] | [11] | [12] | [13] | [14] | [15] | [19] | [16] | [20] | [17]

Oc1ccc(C(c2ccc(O)cc2)C(Cl)(Cl)Cl)cc1
inactive: [5] | [11] | [13] | [14] | [19] | [18]
active: [1] 88.5 µM | [2] 79.2 µM | [3] 74.1 µM | [4] 76.4 µM | [6] 54.6 µM and 45.9 µM | [7] 72.9 µM and 69.1 µM | [8] 72.1 µM and 74.2 µM | [9] 38.3 µM and 80.7 µM | [10] 80.8 µM and 85.1 µM | [11] 66.7 µM | [12] 64.5 µM and 82.7 µM | [15] 63.4 µM | [16] 138 µM | [20] 117 µM
